Screens deposited in PubChem by several laboratories.
E coli growth-1: bacterial growth inhibition, counter-screen for AddAB inhibitors; E. coli V3065 growth, OD600 absorbance, 18 h; inhibition, % at 11.9 µM; 0.27% of 330,000 active;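 active means inhibition above the campaign's mean inhibition across all tested compounds plus 3 SD, cut at about 9.9% in these data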;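 further: uninfected addAB+ strain grown without phage in ampicillin broth; 0% = DMSO wells and 100% = ciprofloxacin 0.95 µg/ml wells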
phage Ecoli inh: E. coli growth loss with phage present; AID 651602; growth absorbance; 0.26% of 360,000 active; inhibition, % at 11.9 µM; in the data active means inhibition above about 11%
E coli growth-2: inhibitors of Escherichia coli growth. AID 1053175. OD600 absorbance (no concentration beside the values). 0.21% of 330,000 active. OD600, 23 h; stronger effect = lower value;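 active means OD600 absorbance below the run mean of sample wells minus 3.6 SD, in any replicate, cut at about 0.56 in these data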
Tat transport: blocks Tat-dependent protein export in E. coli; E. coli MC4100 TorA-mCherry Tat export, fluorescence; inhibition, % at 10 µM; 0.036% of 340,000 active;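 active means mean replicate inhibition at least 50% and at least half of replicates individually reaching 50%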;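 further: exported cargo escapes ClpAP degradation while cytoplasmic cargo is degraded and loses fluorescence; 0% = median of neutral control wells and 100% = median of NaSCN control wells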
AddAB inh: less growth of phage-infected E. coli with AddAB. E. coli expressing H. pylori AddAB, absorbance growth. inhibition, % at 11.9 µM. 0.29% of 330,000 active. AID 435030; in the data active means inhibition above about 12%;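 further: 0% = vehicle wells of infected cells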
AddAB conf: growth loss of T4-infected E. coli expressing H. pylori AddAB, confirmed; shares compounds with AddAB inh; E. coli V3065 expressing H. pylori AddAB, T4 phage, OD; T4 phage with gene 2 nonsense mutations; inhibition, % at 11.9 µM; 64% of 880 active; AID 488942;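 active means mean inhibition above a set limit taken from the earlier primary screen, cut at about 13% in these data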;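 further: higher means less bacterial growth since AddAB block lets phage replicate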
RecBCD counter: reduces growth of phage-infected RecBCD+ E. coli, AddAB inhibitor counter-screen; shares compounds with AddAB inh; E. coli V66 + mutant T4 phage, OD growth; inhibition, % at 11.9 µM; 73% of 880 active; AID 488955;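 active means mean inhibition above the mean of solvent-only control wells plus 3 SD, cut at about 4% in these data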;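 further: optical density read after an 18 h incubation at 37 °C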
Bact viability: counter-screen for AddAB inhibitors: inhibitors of bacterial viability. 35% of 880 active. absorbance (AddAB counterscreen). AID 488956. inhibition, % at 11.9 µM. shares compounds with AddAB inh; in the data active means inhibition above about 25%
RecBCD conf: confirmation: growth loss of phage-infected RecBCD+ E. coli (RecBCD inhibitor screen). shares compounds with phage Ecoli inh. E. coli V66 + T4 2- phage, growth OD. inhibition, % at 11.9 µM. 45% of 890 active;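 active means mean inhibition over triplicates exceeding the hit threshold derived in the original primary screen, cut at about 11% in these data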
Ecoli viability: inhibits E. coli viability, flagging RecBCD hits as nonselective | absorbance (OD) growth | inhibition, % at 11.9 µM | shares compounds with phage Ecoli inh | 29% of 890 active; in the data active means inhibition above about 20%;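 further: E. coli strain V66 grown with compound alone and no phage infection; 0% = bacteria with DMSO vehicle only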
AddAB phage OD: growth loss of phage-infected AddAB E. coli, RecBCD counter-screen; AID 651984; shares compounds with phage Ecoli inh; 45% of 890 active; inhibition, % at 11.9 µM; E. coli expressing H. pylori AddAB + T4 phage, OD growth; gene 2 mutant T4, recBCD-deleted host;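 active means mean inhibition above the solvent-only control wells' mean plus 3 SD, cut at about 22% in these data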;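 further: higher means less bacterial growth from phage killing when AddAB is blocked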
* = called active by the depositor; · = no result given; + = active, no number. A selection: hits, their analogues and other compounds. The true share with any hit is near 0.5%.

SMILES	E coli growth-1	phage Ecoli inh	E coli growth-2	Tat transport	AddAB inh	AddAB conf	RecBCD counter	Bact viability	RecBCD conf	Ecoli viability	AddAB phage OD
CCOc1ccc(NC(=S)NCc2nc3ccccc3[nH]2)cc1	16*	20*	0.56	-35	20*	32*	19*	24	17*	16	29*
CC[C@H]1OC(=O)[C@H](C)[C@@H](O[C@H]2C[C@@](C)(OC)[C@@H](O)[C@H](C)O2)[C@H](C)[C@@H](O[C@@H]2O[C@H](C)C[C@H](N(C)C)[C@H]2O)[C@](C)(O)C[C@@H](C)C(=O)[C@H](C)[C@@H](O)[C@]1(C)O	20*	27*	·	39	22*	45*	17*	18	19*	20*	32*
CC(C)c1ccccc1NC(=S)NCc1nc2ccccc2[nH]1	0	3	0.68	-3	0	·	·	·	·	·	·
COc1ccc(C=CCN2CCCC(CCC(=O)NCc3ccc(F)c(F)c3)C2)cc1 (configuration not stated)	·	·	0.67	·	·	·	·	·	·	·	·
COC(=O)C(N)Cc1ccc(O)c(O)c1 (configuration not stated)	1	-1	0.68	7	1	·	·	·	·	·	·
CN1CCc2c(sc(NC(=O)c3ccc([N+](=O)[O-])o3)c2C(N)=O)C1	99*	80*	·	56*	99*	102*	82*	102*	69*	89*	103*
COC(=O)c1ccc(C=Cc2c(-c3ccc(OC)cc3)sc3ccccc23)cc1	·	·	0.74	·	·	·	·	·	·	·	·
CCCCNC(=O)c1cn(CC)c2cc(N3CCN(C)CC3)c(F)cc2c1=O	98*	97*	0.071*	·	100*	98*	100*	99*	103*	104*	104*
Cc1ccc(NC(=S)NC(CO)C(O)c2ccc([N+](=O)[O-])cc2)cc1 (configuration not stated)	-2	3	0.67	-9	0	·	·	·	·	·	·
Cc1ccc(S(=O)(=O)N=C2NC(=O)C(=Cc3cccnc3)S2)cc1	·	·	0.69	·	·	·	·	·	·	·	·
O=C(N/N=C/c1ccc([N+](=O)[O-])o1)c1ccncc1	18*	23*	·	·	94*	97*	19*	33*	16*	19	64*
CN1CCN(c2c(F)cc3c(=O)c(C(=O)O)cn4c3c2SCC4)CC1	98*	98*	0.047*	43	98*	102*	101*	103*	102*	104*	103*
Brc1ccc(CN2CCC3C=CCc4cccc(c43)C2)cc1 (configuration not stated)	·	·	0.64	·	·	·	·	·	·	·	·
CCn1cc(C(=O)O)c(=O)c2cc(F)c(N3CCN(C(=S)NC(=O)c4ccc(F)c(F)c4)CC3)cc21	98*	99*	0.07*	91*	98*	100*	87*	99*	103*	103*	104*
O=C1c2ccccc2C2=Nc3ccccc3SC(c3ccc(Cl)cc3)C12 (configuration not stated)	36*	22*	0.66	-57	25*	39*	30*	52*	18*	16	42*
CCCNC(=O)c1ccc2c(=O)c(O)c(-c3ccc(Cl)c([N+](=O)[O-])c3)[nH]c2c1	11*	16*	·	2	14*	11	13*	12	10	12	14
C=C1c2cccc(O)c2C(=O)C2C(=O)[C@]3(O)C(=O)C(C(N)=O)C(=O)[C@@H](N(C)C)[C@@H]3[C@@H](O)[C@H]12 (some centres not stated)	102*	99*	·	145*	100*	101*	101*	99*	103*	105*	104*
COc1ccc(NC(=O)Nc2cccc3c2OC(CN(C)S(C)(=O)=O)C(C)CN(C(C)CO)C3=O)cc1 (configuration not stated)	·	·	0.65	·	·	·	·	·	·	·	·
Clc1cc2cccnc2c2ccccc12	2	2	0.68	4	3	·	·	·	·	·	·
O=C(NC(NC(=S)Nc1ccc(Cl)cc1)C(Cl)(Cl)Cl)c1ccco1 (configuration not stated)	15*	20*	·	-53	18*	14*	18*	18	10	15	16
C=CCNC(=O)c1cn(CC)c2cc(N3CCN(C(=O)c4ccco4)CC3)c(F)cc2c1=O	99*	25*	0.057*	14	99*	99*	19*	101*	12*	15	100*
CCCCC1CNC(=S)N1CCCC (configuration not stated)	·	·	0.69	·	·	·	·	·	·	·	·
CC(=O)N(C)Cc1ccc(C(=O)CCl)cc1	0	3	0.65	-4	-1	·	·	·	·	·	·
Cc1ccc(NC(=O)NNC(=O)c2cc3ccccc3cc2O)cc1C	5	7	0.67	0	9	·	·	·	·	·	·
N#Cc1ccc(C23CC4(C2)C(CN(CC2CCCCC2)C4c2ccccc2)C3c2ccc(C(F)(F)F)cc2)cc1 (configuration not stated)	·	·	0.72	·	·	·	·	·	·	·	·
SMILES	E coli growth-1	phage Ecoli inh	E coli growth-2	Tat transport	AddAB inh	AddAB conf	RecBCD counter	Bact viability	RecBCD conf	Ecoli viability	AddAB phage OD
CC(C)C(=O)NC(c1ccc(Cl)cc1Cl)c1ccc2cccnc2c1O (configuration not stated)	29*	19*	0.65	3	20*	20*	20*	19	11*	13	22*
O=C(N/N=C/c1ccc(O)cc1O)c1ccc(CN2C(=O)c3cccc4cccc2c34)cc1	25*	22*	·	3	14*	16*	20*	10	9	11	16
CCn1cc(C(=O)O)c(=O)c2cc(F)c(N3CCN(C(=S)NC(=O)c4ccccc4Br)CC3)cc21	99*	94*	0.067*	11	97*	103*	22*	102*	101*	102*	102*
CCn1cc(C(=O)NCCc2ccc(Cl)cc2)c(=O)c2ccc(C)nc21	·	1	0.6	-14	·	·	·	·	·	·	·
CC(CN1CCCC1CN1C(N)=NCC1Cc1ccccc1)N1CC(Cc2ccccc2)N(CCCC2CCCC2)C1=N (configuration not stated)	·	·	0.57	·	·	·	·	·	·	·	·
CCOC(=O)c1ccc(N2C(=O)C(c3ccccc3)C2c2ccccc2)cc1 (configuration not stated)	·	·	0.71	·	·	·	·	·	·	·	·
